GSH bead fluor = compound fluoresces at 488/530 nm on GSH beads. 0.25% of 190,000 active. GSH beads flow cytometry, compound fluorescence 488/530 nm; stronger effect = higher value. AID 1776. fluorescence (KMESF) at 10 µM; in the data active = fluorescence above about 89;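 also: glutathione beads carrying GST-tagged Bcl family fusion proteins plus one bare bead set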
RGS4-Gao reg = modulates binding of RGS4 to human Galphao; AID 1415; binding response (% of control), % at 10 µM; Multiplexed bead flow cytometry; actives lie on both sides; 0.33% of 220,000 active; in the data active = binding response below about 49% or above about 150%; inactive = in between;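 also: fluorescent Galphao activated with aluminum fluoride binding bead-coupled RGS4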
Target sequence (P09471 whole entry, looked up): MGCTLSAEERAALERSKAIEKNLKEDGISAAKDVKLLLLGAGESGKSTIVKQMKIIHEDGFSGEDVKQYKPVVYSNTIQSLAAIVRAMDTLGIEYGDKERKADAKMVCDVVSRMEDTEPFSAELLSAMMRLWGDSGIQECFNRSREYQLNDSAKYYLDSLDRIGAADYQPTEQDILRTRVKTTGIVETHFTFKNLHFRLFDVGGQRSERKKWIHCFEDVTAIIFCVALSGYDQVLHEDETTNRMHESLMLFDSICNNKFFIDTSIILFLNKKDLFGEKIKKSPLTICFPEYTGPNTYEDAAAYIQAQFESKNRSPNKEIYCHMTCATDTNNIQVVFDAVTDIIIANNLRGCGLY
RGS7-Gao = modulates binding of RGS7 to human Galphao; P09471; Multiplexed bead flow cytometry; actives lie on both sides; binding response (% of control), % at 10 µM; 0.35% of 220,000 active; AID 1439; in the data active = binding response below about 49% or above about 150%; inconclusive = no clear call, values can overlap the other calls; inactive = in between;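 also: fluorescent Galphao held in activated GDP-AlF4 state binding bead-coupled RGS7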
RGS16-Gao = regulators of human RGS16-Galphao interaction; binding response (% of control), % at 10 µM; bead-based flow cytometry RGS16-Galphao binding, fluorescence; actives lie on both sides; 0.38% of 220,000 active; O15492+P09471; AID 1441;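 also: Galphao activated by GDP with aluminum fluoride before binding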
Target sequence (O15492 whole entry, looked up): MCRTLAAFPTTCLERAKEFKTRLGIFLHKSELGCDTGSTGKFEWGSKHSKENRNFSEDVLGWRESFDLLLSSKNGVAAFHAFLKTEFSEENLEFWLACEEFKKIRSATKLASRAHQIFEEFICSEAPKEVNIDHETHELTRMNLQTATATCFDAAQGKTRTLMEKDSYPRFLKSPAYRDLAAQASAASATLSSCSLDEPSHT
Target sequence (P09471 whole entry, looked up): as the sequence (P09471 whole entry, looked up) above
Avidin fluor = compound fluoresces at 488/530 nm on avidin beads | compound fluorescence 488/530 nm, flow cytometry; stronger effect = higher value | fluorescence (KMESF) at 10 µM | 0.38% of 220,000 active | AID 1775; in the data active = fluorescence above about 47
RGS8-Gao reg = regulators of human RGS8-Galphao interaction | response (percent of control binding), % at 10 µM | AID 1423 | P09471 | multiplexed bead flow cytometry, RGS8-Galphao binding; actives lie on both sides | 0.34% of 220,000 active; in the data active = response below about 60% or above about 140%; inactive = in between;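 also: Galphao activated as the GDP aluminium fluoride complex binding bead-coupled RGS8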
RGS-Gao = modulates binding between human RGS4 and Galphao; shares compounds with RGS16-Gao; multiplexed bead flow cytometry, RGS–Galpha-o binding; RGS4–Galpha-o binding response, % at 10 µM; 99% of 1,600 active; AID 1504;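 also: fluorescently labeled Galpha-o bound to GDP with aluminium fluoride binding biotinylated RGS beads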
Biotin-avidin = biotin-avidin bead binding disruption counter-screen. shares compounds with RGS16-Gao. streptavidin beads, fluorescein-biotin binding, flow cytometry. inhibition, % at 10 µM. 1,700 tested, under 10 active;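 active = inhibition above 50%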;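 also: median green fluorescence of gated singlet beads compared with DMSO control wells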
RGS8-Gao confirm = confirmation of regulators of human RGS8-Galphao interaction; binding response (% of control), % at 10 µM; AID 1836; 3% of 1,700 active; shares compounds with RGS16-Gao; bead-based flow cytometry RGS8-Galphao binding, fluorescence; actives lie on both sides; in the data active = binding response below about 72% or above about 130%; inactive = in between;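 also: Galphao activated as GDP AlF4 complex before binding bead RGS8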
RGS7-Gao confirm = RGS7-Galphao interaction regulation, single point confirmation. shares compounds with RGS16-Gao. bead-based flow cytometry RGS7-Galphao binding; actives lie on both sides. response (percent of control binding), % at 10 µM. 7.8% of 1,700 active; in the data active = response below about 75% or above about 130%; inactive = in between;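 also: fluorescent Galphao activated with GDP and aluminum fluoride binding bead-coupled RGS7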
RGS16-Gao conf = confirmation of regulators of human RGS16-Galphao interaction. AID 1838. shares compounds with RGS16-Gao. response (% of control binding), % at 10 µM. 4% of 1,700 active. bead-based flow cytometry, RGS16-Galphao binding; actives lie on both sides; in the data active = response below about 74% or above about 130%; inactive = in between;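 also: Galphao activated as the GDP aluminium fluoride complex binding bead-coupled RGS16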
RGS4-Gao single = confirmation of regulators of human RGS4-Galphao interaction; shares compounds with RGS16-Gao; RGS4-Galphao binding, multiplexed bead flow cytometry; actives lie on both sides; binding response (% of control), % at 10 µM; 4% of 1,700 active; AID 1840; in the data active = binding response below about 74% or above about 130%; inactive = in between
RGS19-Gao conf = RGS19-Galphao interaction regulation, single point confirmation | shares compounds with RGS16-Gao | bead-based flow cytometry RGS19-Galphao binding; actives lie on both sides | response (percent of control binding), % at 10 µM | 5% of 1,700 active | AID 1841; in the data active = response below about 50% or above about 160%; inactive = in between
Hits are given with their value; – = inactive; ? = inconclusive; · = no result shown; [ ] = remark or other dose. The list is not random: actives were taken first. Their share in the collection is about 1.2%. Unless noted, no rule for the calls is given here.

SMILES | GSH bead fluor | RGS4-Gao reg | RGS7-Gao | RGS16-Gao | Avidin fluor | RGS8-Gao reg | Biotin-avidin | RGS8-Gao confirm | RGS7-Gao confirm | RGS16-Gao conf | RGS4-Gao single | RGS19-Gao conf | others
COC(=O)CNC(=O)c1ccc(C)s1 | – | – | – | – | – | – | · | · | · | · | · | ·
CC12C(=O)N(c3nccs3)C(=O)C1C1C=CC2C1 (stereo not given) | – | · | · | · | · | · | – | – | – | – | – | –
Cc1cccc(-c2nc(CSCC(=O)NCCCN3CCOCC3)c(C)o2)c1 | – | – | – | – | – | – | · | · | · | · | · | ·
CC1(C)CC(=O)C2=C(C1)Nc1ccccc1NC2c1cccnc1 (stereo not given) | – | – | – | – | – | – | · | · | · | · | · | ·
NS(=O)(=O)c1ccc(NC(=S)N2CCN(c3cccc(Cl)c3)CC2)cc1 | – | – | – | – | – | – | · | · | · | · | · | ·
Cc1cc(C(=O)Oc2cccnc2)ccc1[N+](=O)[O-] | – | – | – | 25 | – | – | – | – | – | – | – | – | RGS-Gao=91
COc1ccc(CCNC(=O)COC(=O)c2cc(OC)c(OC)cc2OC)cc1OC | – | 172.5[activator] | 172.0[activator] | 199.1[activator] | – | 173.8[activator] | – | – | – | – | – | –
Cc1ccc(C(=O)CSc2ccc(-c3cccnc3)nn2)cc1 | – | – | – | – | – | – | · | · | · | · | · | ·
COc1ccccc1/C=C\C=N\n1c(-c2ccc(Cl)cc2)n[nH]c1=S | – | – | – | 7.8 | – | 57.6 | – | – | 75.1 | – | – | – | RGS-Gao=88.2
CC(OC(=O)c1ccccc1NS(=O)(=O)c1cccc(N)c1)C(=O)N(C)Cc1ccccc1 (stereo not given) | – | – | – | 12 | – | – | – | – | – | – | – | – | RGS-Gao=91
CN(C)/C=C/C(=O)c1cnc(-c2ccc(Cl)cc2)s1 | – | 3.1 | 2.5 | -6.2 | – | 7.8 | – | – | – | – | – | –
Cc1cccc2nc(CSc3ccccc3C(=O)O)cn12 | – | – | – | – | – | – | · | · | · | · | · | ·
CCN1CCN(CC(=O)Nc2ccc3c(c2)OCO3)C(=O)C1=O | – | – | – | – | – | – | · | · | · | · | · | ·
CCOC(=O)c1c(NC(=O)C2CCCO2)sc(C(N)=O)c1C (stereo not given) | – | – | – | 295[activator] | – | – | – | – | – | – | – | – | RGS-Gao=111
Cc1ccc(-c2nn[nH]n2)o1 | – | – | 151[activator] | – | 81 | – | – | – | – | – | – | – | RGS-Gao=123
COc1ccc(N(CC(=O)Nc2ccc(F)c(Cl)c2)S(=O)(=O)c2c(C)noc2C)cc1 | – | – | – | – | – | – | · | · | · | · | · | ·
CC(C)(C)CC(C)(C)NCC(=O)Nc1c2c(nc3ccccc13)CCC2 | – | – | – | – | – | – | · | · | · | · | · | ·
CCC(=O)N1CCN(CCN=CC2=C(O)CC(C)(C)CC2=O)CC1 | – | – | – | – | – | 146[activator] | – | – | – | – | – | – | RGS-Gao=105
Cc1ccc(-c2nn[nH]n2)cc1Cl | · | – | ? | – | – | – | · | · | · | · | · | ·
CC(C)c1ccc(NC(=O)COC(=O)C2=COCCO2)cc1 | – | – | – | – | – | – | · | · | · | · | · | ·
COc1ccc(N=C(C)C2=C(O)c3ccccc3C2=O)cc1 | – | – | – | – | – | – | · | · | · | · | · | ·
Cc1ccccc1-c1ccc(=O)n(CC(=O)Nc2ccc(N3CCOCC3)cc2)n1 | – | · | · | · | · | · | – | – | – | – | – | –
CC(C)n1c(NCCO)nc2ccccc21 | – | 49 | 37 | – | – | 57 | – | – | – | – | – | –
O=C(CN1CCN(c2ccccc2O)CC1)NCCCc1ccccc1 | – | – | – | – | – | – | · | · | · | · | · | ·
O=c1c2c(nc3cc(-c4ccc(Br)cc4)[nH]n13)CCCC2 | – | – | – | – | – | – | · | · | · | · | · | ·
SMILES | GSH bead fluor | RGS4-Gao reg | RGS7-Gao | RGS16-Gao | Avidin fluor | RGS8-Gao reg | Biotin-avidin | RGS8-Gao confirm | RGS7-Gao confirm | RGS16-Gao conf | RGS4-Gao single | RGS19-Gao conf | others
CCOC(=O)c1nn(-c2ccccc2)c(=O)cc1SC(C)C | – | – | – | – | – | – | · | · | · | · | · | ·
Cc1csc(NC(=O)CSc2nnc(-c3ccoc3C)n2CCc2ccccc2)n1 | – | – | – | – | – | – | · | · | · | · | · | ·
Cc1cc2nc3n(c2cc1C)CC1CC(C(=O)NCC2CC2)N(C)C31 (stereo not given) | · | – | ? | – | – | – | · | · | · | · | · | ·
CCOC(=O)c1cnc(COc2ccc(OC)cc2)[nH]c1=O | · | – | ? | – | – | – | · | · | · | · | · | ·
CC(C)C(=O)NC(=S)Nc1ccc(S(=O)(=O)N2CCCC2)cc1 | – | – | – | – | – | – | · | · | · | · | · | ·
COCCNc1oc(-c2cccs2)nc1S(=O)(=O)c1ccc(C)cc1 | – | – | – | – | – | – | · | · | · | · | · | ·
CCOC(=O)c1c(NC(=O)CSc2nc3ccccc3o2)sc(C(C)=O)c1C | – | 1.8 | 2.6 | -3.6 | – | 7.6 | – | – | – | – | – | –
Cc1c(C(=O)NC(=S)Nc2ccccc2N2CCCC2)cccc1[N+](=O)[O-] | – | – | – | – | – | – | · | · | · | · | · | ·
CN(CCNC(=O)C1CCN(S(=O)(=O)N2CCOCC2)CC1)CCc1ccccc1 | – | – | – | – | – | – | · | · | · | · | · | ·
C=C(C)c1cccc(C(C)(C)NC(=O)N2CCN(CC)CC2)c1 | – | – | – | – | – | – | · | · | · | · | · | ·
CCc1nc(SCC(=O)c2ccc3c(c2)OCCO3)c2ccccc2n1 | – | – | – | – | – | 142[activator] | – | – | – | – | – | – | RGS-Gao=120
Cc1ccc(-c2nn3c(C)nnc3c3ccccc23)cc1S(=O)(=O)NC(C)(C)CO | – | – | – | – | – | – | · | · | · | · | · | ·
CC(C(=O)c1c[nH]c(C(N)=O)c1)c1ncc(C(F)(F)F)cc1Cl (stereo not given) | – | – | – | – | – | 58 | – | – | – | – | – | – | RGS-Gao=53
CCOC(=O)N1CCC(NC(=O)CSc2cc(=O)n(C)c3ccccc23)CC1 | – | – | – | – | – | 140.4[activator] | – | – | – | – | – | – | RGS-Gao=110.3

From PubChem BioAssay
